Hit rate of the full screen: of about 300,000 compounds, about 990 (0.33%) were called active. This is one part of a sample in which actives are shown more often than they occur. Unmarked numbers belong to inactive results.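 Rule for the calls: active = inhibition above the screen mean inhibition plus 3 SD, computed separately per campaign (cut at about 18% in these data); inactive = the rest.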
Tested on: Fam108B (ABHD17B) serine hydrolase [Mus musculus]
Assay: mouse Fam108B serine hydrolase inhibitors, primary screen, counter-screen for RBBP9 inhibitor project, biochemical, fluorescence polarization (AID 1947);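 note: inhibitors lower polarization as less probe binds the enzyme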
Conditions: recombinant Fam108B, FP-Rh probe fluorescence polarization; at 9.51 µM; active compounds read high

Compound | inhibition
CN(C)C(=O)c1cccn(Cc2cccc(C(F)(F)F)c2)c1=O | 0.5%
CC[C@H]1OC(=O)[C@H](C)[C@@H](O[C@H]2C[C@@](C)(OC)[C@@H](O)[C@H](C)O2)[C@H](C)[C@@H](O[C@@H]2O[C@H](C)C[C@H](N(C)C)[C@H]2O)[C@](C)(O)C[C@@H](C)[C@@H]2N[C@@H](COCCOC)O[C@H]([C@H]2C)[C@]1(C)O | -4.04%
COC(C[C@@H](O)C[C@H](O)[C@H](C)OCc1ccccc1)OC | 4.92%
COCC(C)NC(=O)CSc1nc2nn(-c3ccccc3)c(=O)c-2c2n1CCCCC2 (centres undefined) | 0.63%
Cc1noc(C)c1S(=O)(=O)N(C)Cc1ccccc1 | -2.49%
NS(=O)(=O)c1ccc(CCNC(=O)c2nc(CS(=O)(=O)c3ccc(Cl)cc3)no2)cc1 | 1.62%
CCCCC(=O)Nc1nc(C)c(-c2csc(Nc3ccc(Cl)cc3)n2)s1 | 20.4% (active)
CC(C)CCN1CCN=C1N(C)C | -3.1%
C/C(=C\c1ccco1)C1Nc2cccc3cccc(c23)N1 | 18.5% (active)
CCOC(=O)N1CCC(O)(c2cc(C)c(C)cc2C)CC1 | 1.15%
COc1ccc2nc(NC(=O)c3ccc(Br)s3)sc2c1 | -2.97%
O=C(O)COc1ccc(-c2nccc(-c3cccs3)n2)cc1 | -4.89%
O=C(CNC(=O)c1ccccc1F)c1ccc(Br)cc1 | 0.62%
O=C(CCNC(=O)C1CCN(S(=O)(=O)c2ccccc2)CC1)NC1CC1 | -1.2%
Cc1ccc([C@@H]2CC=C(C(=O)O)[C@H](c3cccc(Cl)c3)N2S(=O)(=O)c2ccc(C)cc2)cc1 | -3.66%
Clc1ccccc1CSc1nnc(-c2ccco2)c(-c2ccco2)n1 | 18.8% (active)
COC(=O)c1cc(-c2cccs2)nc2ccccc12 | -5.99%
CCCC(=O)Nc1ccc2c(c1)nc(CCNC(=O)c1ccco1)n2C | 3.43%
COc1ccc(/C=C/C(=O)OCC(=O)Nc2cccc(Oc3ccccc3)c2)c(OC)c1 | 21.4% (active)
Cc1ccc(CN(C)Cc2cc(=O)oc3cc(C)c(Cl)cc23)cc1 | 9.93%
Cc1ccc(-c2ccnc3nc(Sc4ncc(C(F)(F)F)cc4Cl)nn23)cc1 | -3.23%
Cc1cc(C)cc(C(=O)N(CCc2ccccc2)C2=CC3CCC(C2)N3C)c1 (centres undefined) | -0.23%
CC[N+](C)(CC)CCC[n+]1c(-c2ccccc2)c2cc(N)ccc2c2ccc(N)cc21 | 74.1% (active)

Compound | inhibition
CCCCCCC(=O)Nc1nc(C)c(-c2csc(Nc3cc(Cl)ccc3OC)n2)s1 | 11.8%
COc1ccc2nc(Nc3nc4cc5c(cc4s3)OCCO5)sc2c1 | 33.1% (active)
COc1ccc2nc(NC(=O)NC3CCCCC3)sc2c1 | 4.3%
Cc1cc(C)c(S(=O)(=O)n2cc(C(C)C(N)C(=O)O)c3ccccc32)c(C)c1 (centres undefined) | -1.29%
COc1ccc(-c2csc(NC(=O)COC(=O)Cc3ccc(Cl)cc3Cl)n2)cc1 | 25.7% (active)
COc1cc(Cl)c(C)cc1NC(=O)CSc1nnc(-c2ccco2)n1CC(C)C | 0.55%
O=C(O)CCN=C1CCc2ccccc2N1 | 9.07%
COc1ccc(NS(=O)(=O)c2cc(C(=O)Nc3ccccc3C(=O)O)ccc2C)cc1 | -3.09%
CN(C)c1ccc(NC(=O)CN2C3CCCC2CC(NC(=O)c2ccccc2)C3)cc1 (centres undefined) | -3.02%
COC(=O)c1ccc(CNC(=O)c2ccc3oc(C(C)C)nc3c2)cc1 | -1.84%
O=C(NNc1c2ccccc2nc2ccccc12)c1cc2ccccc2cc1O | 71.8% (active)
CC(/C=N/NC(=O)c1cc(-c2ccc3ccccc3c2)n[nH]1)=C\c1ccco1 | -15.2%
Fc1ccccc1N=C1Nc2cccc3cccc1c23 | 3.49%
COC(=O)CN1C(=O)[C@H]2[C@@H](C3CC3)N3C(=O)CN(Cc4ccc(-c5ccccc5)cc4)C(=O)[C@@]3(Cc3ccccc3)[C@H]2C1=O | 0.43%
COc1ccccc1CN1CCNC(=O)C1CC(=O)N(C)CC1CCOCC1 (centres undefined) | 1.34%
CCOc1cc(NC(=S)NCCCOC)c(OCC)cc1NC(=O)c1ccco1 | -0.81%
COc1ccc(C2=Nc3cc(C)ccc3OC2)cc1 | -0.41%
Cc1cc(C)c(C2C3=C(Nc4c2c(C)nn4-c2ccccn2)c2ccccc2C3=O)c(C)c1 (centres undefined) | -5.56%
COc1ccc(NS(=O)(=O)c2cc(NC(=O)CC(=O)c3ccc([N+](=O)[O-])cc3)ccc2C)cc1 | 18.6% (active)
Cn1c(=O)c2c(ncn2CC(COCc2ccccc2Cl)OCc2ccccc2Cl)n(C)c1=O (centres undefined) | 2.8%
COC(=O)c1cc(N2CCNCC2)nc2ccccc12 | 1.69%
Cc1cccc(-c2nc(Nc3ccc(O)cc3)c3ccccc3n2)c1 | 29.1% (active)
O=C(NN=C1CCC(=NNC(=O)c2cccnc2)CC1)c1cccnc1 | -0.8%

Compound | inhibition
O=C(NCCN1C(=O)S/C(=C\c2cccnc2)C1=O)c1cccc(OC(F)F)c1 | 2.13%
O=C(Cn1cc(/C=N/NC(=O)c2cccc(C(F)(F)F)c2)c2ccccc21)Nc1ccc(F)cc1 | 4.38%
Cc1ccc(-c2ccnc3[nH]n(-c4ccccc4)c(=O)c23)cc1 | -1.58%
CC(CC(=O)N1CCN(c2ccccc2)CC1)S(=O)(=O)c1ccc2c(c1)NC(=O)CS2 (centres undefined) | -0.25%
c1ccc2c(-c3nn4nnnc4c4ccccc34)cccc2c1 | 3.27%
CCC(C)[C@H]1COCCS(=O)(=O)N1Cc1ccc(C)cc1 (some centres undefined) | -0.44%
Cc1ccc(C2Nc3cccc4cccc(c34)N2)cc1 | 10.3%
CCC(C)N(C(=O)COC(=O)c1nc(Cl)ccc1Cl)C1CCS(=O)(=O)C1 (centres undefined) | 4.9%
COc1ccccc1-c1nnc(-c2ccc(F)cc2)o1 | -1.04%
CCn1cc(CN2CCCC(CNS(=O)(=O)Cc3ccccc3)C2)cn1 (centres undefined) | -2.99%
Cc1cc(/C=N/NC(=O)c2cccnc2)c(C)n1CC(C)C | 0.13%
Cc1cc(C)cc(C(=O)NC2C(=O)N3C(C(=O)O)=C(CSc4nnc(C)s4)CSC23)c1 (centres undefined) | 0.52%
COC/C=C/C1=CC2=CC(=O)C(C)(OC(=O)CCC(=O)OC)C(=O)C2=CO1 (centres undefined) | 8.02%
Cc1cc2nc3c(=O)n(Cc4ccccc4)c(=O)[nH]c3nc2cc1N | 20.1% (active)
CCC1(c2ccccc2)NC(=O)N(CC(=O)c2ccc3c(c2)OCO3)C1=O (centres undefined) | 1.48%
C/C(=N\Nc1cccc(C(=O)O)c1)c1ccc2c(c1)Nc1ccccc1S2 | 20% (active)
O=C(NNC(=O)c1ccc(-c2ccccc2)cc1)Nc1ccccc1 | -2.01%
Cc1cccc(COc2ccccc2/C=N/Nc2ccc([N+](=O)[O-])cc2)c1 | 23% (active)
Cc1ccc(NS(=O)(=O)c2ccc(N/N=C/c3ccccc3OCC(=O)O)c([N+](=O)[O-])c2)c(C)c1 | 26.5% (active)
C=CCn1c(SCc2csc(C)n2)nc2scc(-c3ccc(C)o3)c2c1=O | 0.24%
CC(C)(C)OC(=O)NNc1c2ccccc2nc2ccccc12 | 10.9%
CCc1ccccc1N1CN(Cc2ccco2)CNC1=S | -2.75%
O=C(N/N=C/c1cccnc1)c1cc2ccccc2cc1O | 3.37%

Compound | inhibition
O=C(COC(=O)c1cc(=O)[nH]c2ccccc12)Nc1nc(-c2cccc(Br)c2)cs1 | -30.4%
COc1ccc(-c2csc3nc(-c4ccccc4F)oc(=O)c23)cc1OC | 21.9% (active)
O=[N+]([O-])c1ccc(F)cc1Oc1nc(-c2cccnc2)nc2ccccc12 | -4.4%
Cc1ccc(N/C(N)=N/c2nc(C(F)(F)F)cc(C(F)(F)F)n2)cc1 | -3.46%
COc1ccc(C(=O)CC(=O)C(=O)Nc2cc([N+](=O)[O-])ccc2OC)cc1 | 2.15%
CC(=O)Nc1ccc(NC(=O)CSC2=NS(=O)(=O)c3ccccc3N2)cc1 | 0.2%
CSc1c(SCc2ccccc2)cnn(Cc2ccccc2)c1=O | 52.1% (active)
COc1ccc2oc(C(=O)N(CC(C)C)C3CCS(=O)(=O)C3)c(C)c2c1 (centres undefined) | 3.82%
CS(=O)(=O)N1CCCC(C(=O)Nc2ccccc2C(F)(F)F)C1 (centres undefined) | -3.11%
COc1cc(OC)cc(C(=O)NCCSCc2ccc(Cl)cc2)c1 | -2.49%
N=C1C(=O)OCC1c1ccccc1NC(=O)CN1CCCCC1 (centres undefined) | -3.29%
CN1/C(=C\C=C2\N=C(c3ccc(F)cc3)OC2=O)C(C)(C)c2ccccc21 | -7.15%
Cc1ccccc1NC(=O)c1cc(S(=O)(=O)Nc2cccc(C(=O)O)c2)ccc1Cl | -0.84%
O=C(Nc1ccc2ccccc2c1)Nc1ccc2snnc2c1 | -25.9%
O=C(OCC1OC(Oc2ccc(O)cc2)C(O)C(O)C1O)c1ccccc1 (centres undefined) | -4.47%
COc1ccc(CNC(=O)CN(C(=O)c2csnn2)c2cnc3ccccc3c2)cc1 | 2.77%
COc1ccc(Nc2nc(-c3cccnc3)nc3ccccc23)cn1 | -1.81%
CCOc1ccc2nc(/N=C/c3nc(-c4ccccc4)oc3O)sc2c1 | 5.88%
Cc1c(C(=O)N2CCCc3ccccc32)sc2nc(-c3ccccc3)cn12 | 2.92%
Fc1cccc(Cl)c1CSc1ccc(-c2ccco2)nn1 | -2.56%

Reference: PubChem BioAssay AID1947 (The Scripps Research Institute Molecular Screening Center, 2009)
